Where “and” joins values, the source holds several entries; their conditions need not be identical. Identical values can stand only once. Inconclusive results are not listed. Some compounds were tested as several samples or in several runs, with calls that do not always agree. Calls of active or inactive are those of the source. Unless noted, calls follow the shape of the dose curve; as a rule, active = well fitted curve in the direction sought with a large enough effect in the repeat runs; inconclusive = weak or mixed curves; inactive = no such curve, though single readings can be large; an effect the other way counts as inactive or inconclusive.
Tests used:
[1] = qHTS assay to identify small molecule agonists of the androgen receptor (AR) signaling pathway in the presence of an antagonist - cell viability counter screen (AID 1259379); also: nearly all actives have a fitted effect of over 25% in size; also: potency is read from the fitted curve at half-maximal effect;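 as to activity change, negative = cytotoxicity: MDA-kb2 human breast cancer cells carrying an MMTV luciferase reporter; series mostly up to about 92 µM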
Procedure, shortened: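 MDA-kb2 viability measured by CellTiter-Fluor fluorescence in the same wells as the luciferase signal; nilutamide 3.0uM final; 15-point compound titration; 16 hr at 37C.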

[2] = qHTS assay to identify small molecule agonists of the estrogen receptor beta (ER-beta) signaling pathway - cell viability counter screen (AID 1259380); also: nearly all actives have a fitted effect of over 30% in size; also: potency is read from the fitted curve at half-maximal effect
Procedure, shortened: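 Measured: luminescence from CellTiter-Glo after 30 min at room temperature, added to wells already read for the LiveBLAzer FRET reporter (2 hr substrate); ER-beta-UAS-bla HEK293T cells had 16 hr compound treatment at 37C, 5% CO2.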

[3] = target: Androgen receptor (Homo sapiens) (UniProt P10275); experiment: qHTS assay to identify small molecule agonists of the androgen receptor (AR) signaling pathway in the presence of an antagonist (AID 1259381; calls by dose curve; also: nearly all actives have a fitted effect of over 15% in size)
Procedure, shortened: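 Luminescent ONE-Glo read, 30min at room temperature, follows 16hr compound exposure (15 concentrations) of MDA-kb2 cells at 37C, 0% CO2, with nilutamide added at 3.0uM final.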

[4] = qHTS assay to identify small molecule antagonists of the estrogen receptor beta (ER-beta) signaling pathway - cell viability counter screen (AID 1259382); also: nearly all actives have a fitted effect of over 55% in size; also: potency is read from the fitted curve at half-maximal effect;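 as to activity change, negative = cytotoxicity: HEK293T cells carrying ER-beta-UAS-bla reporter stimulated with estradiol; series mostly up to about 92 µM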
Procedure, shortened: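 Readout: luminescence, CellTiter-Glo, same wells as bla assay. System: ER-beta-UAS-bla GripTite HEK293T, 2% charcoal-stripped FBS. Exposure: compounds plus 1nM 17-beta-estradiol, 16 hr, 37C.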

[5] = qHTS assay to identify small molecule agonists or antagonists of the thyroid stimulating hormone receptor (TSHR) signaling pathway - wild type cell line counter screen (AID 1259384; calls by dose curve)
Procedure, shortened: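 Wild-type HEK293 cells were plated 18 h at 37 C/5% CO2, pin-dosed with compound plus Ro20-1724 medium, held 30 min at room temperature, then given cAMP-d2 and anti-cAMP-cryptate; fluorescence was read after 1 h. Fifteen concentrations, triplicate.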

[6] = qHTS assay to identify small molecule agonists of the estrogen receptor alpha (ER-alpha) signaling pathway in the presence of an antagonist - cell viability counter screen (AID 1259386);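 also: cells exposed to compounds for 22 h at 37 °C before the viability read; nearly all actives have a fitted effect of over 30% in size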; also: potency is read from the fitted curve at half-maximal effect; as to activity change, negative = cytotoxicity: series mostly up to about 92 µM
Procedure, shortened: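 The test measures whether compounds kill ER-alpha reporter cells (VM7Luc4E2) under antagonist co-treatment (ICI-182,780, 10.0nM). Fluorescence from CellTiter-Fluor is read after a 22hr exposure.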

[7] = target: Progesterone receptor (Homo sapiens) (UniProt P06401); experiment: qHTS assay to identify small molecule agonists of the progesterone receptor (PR) signaling pathway (AID 1346784; calls by dose curve; also: nearly all actives have a fitted effect of over 30% in size; also: potency is read from the fitted curve at half-maximal effect)
Procedure, shortened: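 Compounds were tested for PR agonism in HEK 293T cells bearing a beta-lactamase gene under UAS control. Treatment lasted 16 hr at 37C; signal came from fluorescence of a FRET substrate.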

[8] = target: Progesterone receptor (Homo sapiens) (UniProt P06401); experiment: qHTS assay to identify small molecule antagonists of the progesterone receptor (PR) signaling pathway (AID 1346795; active = well fitted inhibition curve with a large enough effect in the signal ratio in the repeat runs, not every such curve was filed as active; the % refers to the signal ratio; also: potency is read from the fitted curve at half-maximal effect)
Procedure, shortened: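 In HEK293T cells bearing the PR-UAS-bla reporter, compound effects on promegestone-driven (1 nM) beta-lactamase expression are assessed after 16 hr using a fluorescent FRET substrate incubated 2 hr at room temperature.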

[9] = target: Estrogen receptor (Homo sapiens) (UniProt P03372); experiment: qHTS assay to identify small molecule agonists of the estrogen receptor alpha (ER-alpha) signaling pathway in the presence of an antagonist (AID 1259383; calls by dose curve; also: top concentration of the series differs between compounds; nearly all actives have a fitted effect of over 15% in size)
Procedure, shortened: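 Quantitative HTS confirmation: compounds titrated at 15 concentrations onto estrogen-deprived VM7Luc4E2 cells carrying a four-ERE luciferase construct, with ICI-182,780 present at 10.0nM final. Signal is luminescence after 22hr exposure.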

[10] = target: Thyrotropin receptor (Homo sapiens) (UniProt P16473); experiment: qHTS assay to identify small molecule antagonists of the thyroid stimulating hormone receptor (TSHR) signaling pathway (AID 1259385; calls by dose curve; also: nearly all actives have a fitted effect of over 20% in size; also: potency is read from the fitted curve at half-maximal effect)
Procedure, shortened: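 TSHR-HEK293 cells were plated and held 18 h at 37C/5% CO2, then given compound plus Ro20-1724 and stimulated with TSH at 1.5 ng/mL final. After 30 min at room temperature, cAMP was detected with cAMP-d2/anti-cAMP-cryptate (1 h) by fluorescence.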
% is scaled to controls: 0 for no effect and ±100 for the full control effect.

Sequence of Estrogen receptor (Homo sapiens) (P03372 whole entry, looked up): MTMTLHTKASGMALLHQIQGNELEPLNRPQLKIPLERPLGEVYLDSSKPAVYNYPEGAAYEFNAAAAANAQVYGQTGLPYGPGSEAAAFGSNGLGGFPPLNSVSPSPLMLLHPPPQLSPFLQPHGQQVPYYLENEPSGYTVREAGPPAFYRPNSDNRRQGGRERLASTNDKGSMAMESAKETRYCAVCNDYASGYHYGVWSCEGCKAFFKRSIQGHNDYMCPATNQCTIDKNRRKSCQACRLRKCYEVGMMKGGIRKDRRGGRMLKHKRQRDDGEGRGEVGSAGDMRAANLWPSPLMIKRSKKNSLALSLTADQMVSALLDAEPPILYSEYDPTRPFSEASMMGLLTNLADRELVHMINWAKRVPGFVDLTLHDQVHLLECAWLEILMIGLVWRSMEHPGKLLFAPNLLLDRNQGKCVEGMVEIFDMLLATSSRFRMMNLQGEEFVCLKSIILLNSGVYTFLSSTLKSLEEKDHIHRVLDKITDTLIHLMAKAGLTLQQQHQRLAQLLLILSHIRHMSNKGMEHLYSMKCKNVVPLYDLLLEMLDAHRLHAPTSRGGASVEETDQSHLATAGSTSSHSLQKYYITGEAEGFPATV
Sequence of Progesterone receptor (Homo sapiens) (P06401 whole entry, looked up): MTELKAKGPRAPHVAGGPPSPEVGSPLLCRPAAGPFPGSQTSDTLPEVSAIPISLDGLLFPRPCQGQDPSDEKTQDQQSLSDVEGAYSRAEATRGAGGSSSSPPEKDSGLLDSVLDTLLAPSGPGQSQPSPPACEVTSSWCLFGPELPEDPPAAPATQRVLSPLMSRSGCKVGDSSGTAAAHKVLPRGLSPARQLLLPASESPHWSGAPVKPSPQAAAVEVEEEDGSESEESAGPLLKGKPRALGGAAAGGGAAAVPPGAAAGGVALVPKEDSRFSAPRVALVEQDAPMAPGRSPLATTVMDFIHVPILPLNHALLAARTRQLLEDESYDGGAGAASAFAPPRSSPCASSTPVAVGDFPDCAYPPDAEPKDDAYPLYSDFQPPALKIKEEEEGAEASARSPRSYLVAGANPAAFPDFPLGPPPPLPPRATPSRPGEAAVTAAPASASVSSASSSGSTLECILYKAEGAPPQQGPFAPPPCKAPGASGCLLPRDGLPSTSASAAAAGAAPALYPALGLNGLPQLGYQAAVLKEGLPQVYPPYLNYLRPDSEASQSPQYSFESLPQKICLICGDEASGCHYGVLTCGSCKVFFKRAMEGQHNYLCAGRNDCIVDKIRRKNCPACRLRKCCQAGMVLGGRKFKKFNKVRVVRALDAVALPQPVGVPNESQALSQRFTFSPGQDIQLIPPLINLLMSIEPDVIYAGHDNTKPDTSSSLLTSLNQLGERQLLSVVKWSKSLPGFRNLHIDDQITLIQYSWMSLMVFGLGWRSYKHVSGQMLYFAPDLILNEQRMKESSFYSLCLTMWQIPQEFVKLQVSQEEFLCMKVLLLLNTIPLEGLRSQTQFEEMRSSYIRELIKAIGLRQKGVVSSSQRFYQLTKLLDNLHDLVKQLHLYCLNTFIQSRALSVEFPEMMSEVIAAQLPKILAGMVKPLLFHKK
Sequence of Thyrotropin receptor (Homo sapiens) (P16473 whole entry, looked up): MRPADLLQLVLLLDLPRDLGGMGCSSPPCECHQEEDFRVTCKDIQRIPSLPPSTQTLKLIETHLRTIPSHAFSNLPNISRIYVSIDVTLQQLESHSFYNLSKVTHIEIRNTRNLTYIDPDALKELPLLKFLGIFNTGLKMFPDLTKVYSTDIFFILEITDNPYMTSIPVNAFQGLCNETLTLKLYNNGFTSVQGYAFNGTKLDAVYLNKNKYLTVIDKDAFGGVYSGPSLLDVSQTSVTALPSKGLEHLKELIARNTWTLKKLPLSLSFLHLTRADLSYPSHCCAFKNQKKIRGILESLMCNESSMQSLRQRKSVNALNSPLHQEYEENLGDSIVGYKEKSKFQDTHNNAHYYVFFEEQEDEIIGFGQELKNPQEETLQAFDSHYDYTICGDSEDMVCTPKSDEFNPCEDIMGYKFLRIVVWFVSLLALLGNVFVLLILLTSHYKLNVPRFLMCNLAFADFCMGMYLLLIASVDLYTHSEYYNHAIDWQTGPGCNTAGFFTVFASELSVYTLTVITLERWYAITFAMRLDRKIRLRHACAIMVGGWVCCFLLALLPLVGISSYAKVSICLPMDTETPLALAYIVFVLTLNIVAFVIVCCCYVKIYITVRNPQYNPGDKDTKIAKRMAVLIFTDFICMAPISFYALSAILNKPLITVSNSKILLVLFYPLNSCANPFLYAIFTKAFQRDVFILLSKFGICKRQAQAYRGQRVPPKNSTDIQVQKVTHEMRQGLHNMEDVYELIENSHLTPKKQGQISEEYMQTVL
Sequence of Androgen receptor (Homo sapiens) (P10275 whole entry, looked up): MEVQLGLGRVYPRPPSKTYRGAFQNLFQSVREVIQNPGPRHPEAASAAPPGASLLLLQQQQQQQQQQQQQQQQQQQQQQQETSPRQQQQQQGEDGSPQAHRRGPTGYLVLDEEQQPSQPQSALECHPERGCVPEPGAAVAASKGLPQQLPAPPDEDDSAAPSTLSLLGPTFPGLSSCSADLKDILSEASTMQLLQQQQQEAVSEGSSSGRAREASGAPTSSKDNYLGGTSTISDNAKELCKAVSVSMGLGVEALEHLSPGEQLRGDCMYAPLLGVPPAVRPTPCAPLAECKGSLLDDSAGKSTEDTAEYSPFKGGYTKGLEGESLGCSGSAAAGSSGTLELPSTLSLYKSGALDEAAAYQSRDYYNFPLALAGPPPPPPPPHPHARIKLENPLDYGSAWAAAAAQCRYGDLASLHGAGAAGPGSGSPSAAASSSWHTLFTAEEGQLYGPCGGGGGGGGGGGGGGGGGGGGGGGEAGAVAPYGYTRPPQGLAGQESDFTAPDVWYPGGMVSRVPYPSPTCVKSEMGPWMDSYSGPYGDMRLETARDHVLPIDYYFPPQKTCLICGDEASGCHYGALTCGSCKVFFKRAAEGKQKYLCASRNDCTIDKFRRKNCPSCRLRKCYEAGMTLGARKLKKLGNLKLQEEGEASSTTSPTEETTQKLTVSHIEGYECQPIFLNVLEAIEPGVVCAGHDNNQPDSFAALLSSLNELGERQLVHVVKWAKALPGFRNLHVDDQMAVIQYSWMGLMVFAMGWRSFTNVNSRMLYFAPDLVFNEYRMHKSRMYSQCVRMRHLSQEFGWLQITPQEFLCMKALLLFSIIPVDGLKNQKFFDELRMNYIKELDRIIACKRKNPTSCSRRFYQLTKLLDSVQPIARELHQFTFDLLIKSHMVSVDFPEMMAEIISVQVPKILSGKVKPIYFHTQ

Nc1cc([N+](=O)[O-])ccc1O
inactive: Potency [2] | Potency [3] | Potency [4] | outcome [5] | Potency [7] | Potency [8]
active: Potency [1] 48.6 µM and 54.2 µM | Potency [6] 43.3 µM and 27.2 µM

CC(=O)OCC(=O)[C@@]12N=C(C)O[C@@H]1C[C@H]1[C@@H]3CCC4=CC(=O)C=C[C@]4(C)[C@H]3[C@@H](O)C[C@@]12C
active: Potency [7] 686 nM
inactive: Potency [1] | Potency [2] | Potency [4] | Potency [9] | outcome [5] | Potency [10] | Potency [6] | Potency [8]

CC(=O)Nc1cccc(O)c1
24.2 µM (active) and inactive: Potency [7]
inactive: Potency [1] | Potency [2] | Potency [4] | Potency [9] | outcome [5] | Potency [10] | Potency [6] | Potency [8]

C=C(C)C(=O)OCCOCCOCCOC(=O)C(=C)C
inactive: Potency [1] | Potency [2] | Potency [4] | outcome [5] | Potency [10] | Potency [6] | Potency [7] | Potency [8]

O=C(O)c1cc(=O)c2c(OCC(O)COc3cccc4oc(C(=O)O)cc(=O)c34)cccc2o1
inactive: Potency [1] | Potency [2] | Potency [4] | Potency [9] | outcome [5] | Potency [10] | Potency [6] | Potency [7] | Potency [8]

C/C=C1/CC2C=CC1C2 (configuration not stated)
inactive: Potency [1] | Potency [2] | Potency [4] | Potency [9] | Potency [6] | Potency [7] | Potency [8]

CCCCCCCCCCCCc1ccccc1
inactive: Potency [1] | Potency [2] | Potency [4] | outcome [5] | Potency [10] | Potency [6] | Potency [7] | Potency [8]

N[C@@H](Cc1cc(I)c(Oc2cc(I)c(O)c(I)c2)c(I)c1)C(=O)O
inactive: Potency [1] | Potency [2] | Potency [4] | outcome [5] | Potency [10] | Potency [6] | Potency [7] | Potency [8]

CCCCOC(=O)COc1ccc(Cl)cc1Cl
inactive: Potency [1] | Potency [2] | Potency [4] | outcome [5] | Potency [10] | Potency [6] | Potency [7] | Potency [8]

C=CCOC(=O)c1ccccc1C(=O)OCC=C
inactive: Potency [1] | Potency [2] | Potency [4] | Potency [9] | outcome [5] | Potency [10] | Potency [6] | Potency [7] | Potency [8]

CC[C@H](C)C(=O)O[C@H]1C[C@@H](C)C=C2C=C[C@H](C)[C@H](CC[C@@H]3C[C@@H](O)CC(=O)O3)[C@H]21
active: Potency [2] 34.9 µM and 30.5 µM and 15 µM | Potency [4] 39.1 µM and 26.6 µM
inactive: Potency [1] | Potency [9] | outcome [5] | Potency [10] | Potency [6] | Potency [7] | Potency [8]

OC[C@H]1O[C@@](CO)(O[C@H]2O[C@H](CO)[C@@H](O)[C@H](O)[C@H]2O)[C@@H](O)[C@@H]1O
inactive: Potency [1] | Potency [2] | Potency [4] | Potency [9] | Potency [6] | Potency [7] | Potency [8]

O=C(O)c1cc(O)c(O)c(O)c1
inactive: Potency [2] | Potency [4] | Potency [9] | outcome [5] | Potency [10] | Potency [7] | Potency [8]
55 µM (active) and inactive: Potency [1]
active: Potency [6] 55 µM

CCN(CC)CCCC(C)Nc1ccnc2cc(Cl)ccc12 (configuration not stated)
active: Potency [7] 119 nM
inactive: activity change, negative = cytotoxicity [1] -10.8% [at 8.39 µM] | activity change, negative = cytotoxicity [2] -12.8% [at 8.39 µM] and -6.59% [at 19 µM] | activity change, negative = cytotoxicity [4] -20.4% [at 8.39 µM] and -8.86% [at 19 µM] | activation [9] -0.124% [at 8.39 µM] and -1.51% [at 19 µM] | activation [7] -0.551% [at 19 µM] | activity change, negative = inhibition [8] 0.105% [at 8.39 µM] and 2.39% [at 18.9 µM]

CC(C)(N)CO
inactive: Potency [1] | Potency [2] | Potency [4] | Potency [9] | outcome [5] | Potency [10] | Potency [6] | Potency [7] | Potency [8]

CC(=O)CC(=O)Nc1ccccc1C
inactive: Potency [1] | Potency [2] | Potency [4] | Potency [9] | outcome [5] | Potency [10] | Potency [6] | Potency [7] | Potency [8]

C#CCN(C)Cc1ccccc1
inactive: Potency [1] | Potency [2] | Potency [4] | Potency [9] | outcome [5] | Potency [10] | Potency [6] | Potency [7] | Potency [8]

c1c[nH]cn1
inactive: Potency [1] | Potency [2] | Potency [4] | Potency [9] | Potency [6] | Potency [7] | Potency [8]

CCc1ccc(CCOc2ccc(CC3SC(=O)NC3=O)cc2)nc1 (configuration not stated)
inactive: Potency [1] | Potency [2] | Potency [4] | Potency [9] | Potency [6] | Potency [7]

CCCCCCCCCC
inactive: Potency [1] | Potency [2] | Potency [4] | Potency [9] | outcome [5] | Potency [10] | Potency [6] | Potency [7] | Potency [8]

CCCCCCCCCCCCS
inactive: Potency [1] | Potency [2] | Potency [4] | Potency [9] | outcome [5] | Potency [10] | Potency [6] | Potency [7] | Potency [8]

C=C(C)C(=O)O[C@H]1C[C@@H]2CC[C@@]1(C)C2(C)C
7.65 µM (active) and inactive: Potency [4]
2.71 µM (active) and inactive: Potency [8]
inactive: Potency [1] | Potency [9] | outcome [5] | Potency [10] | Potency [6] | Potency [7]
4.3 µM (active) and inactive: Potency [2]

O=C=NCCCCCCN=C=O
inactive: Potency [1] | Potency [2] | Potency [4] | Potency [9] | outcome [5] | Potency [10] | Potency [6] | Potency [7] | Potency [8]

C=C(C)C(=O)Nc1ccc(Cl)c(Cl)c1
inactive: Potency [1] | Potency [4] | Potency [9] | outcome [5] | Potency [10] | Potency [6] | Potency [7]
active: Potency [2] 55 µM and 54.3 µM | Potency [8] 24.6 µM and 48.4 µM

Cc1cnc(C(=O)NCCc2ccc(S(=O)(=O)NC(=O)NC3CCCCC3)cc2)cn1
inactive: Potency [1] | Potency [2] | Potency [4] | Potency [9] | outcome [5] | Potency [10] | Potency [6] | Potency [7] | Potency [8]

COc1cc(Cc2cnc(N)nc2N)cc(OC)c1OC
inactive: Potency [1] | Potency [2] | Potency [4] | Potency [9] | outcome [5] | Potency [10] | Potency [6] | Potency [8]
5.43 µM (active) and inactive: Potency [7]

CC(C)(C)[C@@H](O)[C@@H](Cc1ccc(Cl)cc1)n1cncn1
active: Potency [8] 48.2 µM
inactive: Potency [1] | Potency [2] | Potency [4] | outcome [5] | Potency [10] | Potency [6] | Potency [7]

O=[N+]([O-])c1ccc(/C=C/c2ccc([N+](=O)[O-])cc2S(=O)(=O)O)c(S(=O)(=O)O)c1
inactive: Potency [1] | Potency [2] | Potency [4] | Potency [9] | Potency [6] | Potency [7] | Potency [8]

COc1ccc(Nc2ccccc2)c(C)c1
inactive: Potency [1] | Potency [2] | Potency [4] | Potency [9] | outcome [5] | Potency [10] | Potency [6] | Potency [7] | Potency [8]

CC1=CCC2CC1C2(C)C (configuration not stated)
inactive: Potency [1] | Potency [2] | Potency [4] | Potency [9] | outcome [5] | Potency [10] | Potency [6] | Potency [7] | Potency [8]

OCc1cccnc1
inactive: Potency [1] | Potency [2] | Potency [4] | Potency [9] | Potency [6] | Potency [7] | Potency [8]

c1ccc(OCCOc2ccccc2)cc1
inactive: Potency [1] | Potency [2] | Potency [4] | Potency [9] | outcome [5] | Potency [10] | Potency [6] | Potency [7] | Potency [8]

CCCCCC1=CCCC1=O
inactive: Potency [1] | Potency [2] | Potency [4] | Potency [9] | outcome [5] | Potency [10] | Potency [6] | Potency [7] | Potency [8]

O=C(OCCOCCOC(=O)c1ccccc1)c1ccccc1
inactive: Potency [1] | Potency [2] | Potency [4] | Potency [9] | outcome [5] | Potency [10] | Potency [6] | Potency [7] | Potency [8]

CCCCN(CCCC)CCCC
inactive: Potency [1] | Potency [2] | Potency [4] | Potency [9] | outcome [5] | Potency [10] | Potency [6] | Potency [7] | Potency [8]

Cc1cccc(O)c1
inactive: Potency [1] | Potency [2] | Potency [4] | Potency [9] | Potency [6] | Potency [7] | Potency [8]

CCCCCCOCCO
inactive: Potency [1] | Potency [2] | Potency [4] | Potency [9] | Potency [6] | Potency [7] | Potency [8]

CCCCCCCCCCCCCCO
inactive: Potency [1] | Potency [2] | Potency [4] | Potency [9] | outcome [5] | Potency [10] | Potency [6] | Potency [7] | Potency [8]

CCCCC(CC)COC(=O)C(C#N)=C(c1ccccc1)c1ccccc1 (configuration not stated)
active: Potency [10] 61.1 µM | Potency [8] 8.63 µM
inactive: Potency [1] | Potency [2] | Potency [4] | outcome [5] | Potency [6] | Potency [7]

C#C[C@]1(O)CC[C@H]2[C@@H]3CCC4=CC(=O)CC[C@@H]4[C@H]3CC[C@@]21C
inactive: Potency [1] | Potency [4] | outcome [5] | Potency [10] | Potency [6]
active: Potency [2] 48.6 µM

CCN(CC)c1ccc(C(=O)c2ccccc2C(=O)O)c(O)c1
inactive: Potency [9]
